{
  "source": "the supplement of paper PMC12669032",
  "note": "Values without a mark were called inactive.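 How the source made its calls: active = AUC reduced over 20% with Padj below 0.05 in at least 2 of 3 replicates; inactive = otherwise.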",
  "data": [
    {"tested_on": "Lactobacillus paracasei", "test": "growth AUC relative to DMSO control (median of replicates) (fraction); higher = more growth (less inhibition), active = hit call of the paper", "conditions": "20 µM; 24 h", "outline": "(§1)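 Area under the growth curve was normalised to the plate median of solvent-only wells, except on the industrial chemical plate, where row and column medians were used. Curves came from gut bacterial monocultures grown anaerobically at 37 °C in mGAM with 20 µM compound (1% DMSO), starting at OD600 0.05 and read at OD600 every hour for 24 h. The minimum OD of each curve was set to 0, and values are medians of three biological replicates grown on separate days.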", "values": [
      {"smiles": "COC(=O)c1ccccc1CS(=O)(=O)NC(=O)Nc1nc(OC)cc(OC)n1", "growth AUC": 1},
      {"smiles": "CNC(=O)O/N=C(\\SC)C(=O)N(C)C", "growth AUC": 0.883},
      {"smiles": "O=[N+]([O-])c1ccc(Oc2ccc(Cl)cc2Cl)cc1", "growth AUC": 0.976},
      {"smiles": "CCCCOC(=O)c1ccccc1C(=O)OCCCC", "growth AUC": 0.986},
      {"smiles": "O=C(NC(=O)c1c(F)cccc1F)Nc1ccc(Cl)cc1", "growth AUC": 0.965},
      {"smiles": "COP(=S)(OC)Oc1ccc(S(C)=O)c(C)c1", "note": "(centres undefined)", "growth AUC": 1.01},
      {"smiles": "COP(=O)(OC)Oc1ccc(SC)c(C)c1", "growth AUC": 1},
      {"smiles": "C=CC(N)=O", "growth AUC": 1.01},
      {"smiles": "CCOC(=O)Nc1cccc(OC(=O)Nc2ccccc2)c1", "growth AUC": 0.908},
      {"smiles": "C=CCC1=C(C)C(OC(=O)[C@@H]2[C@@H](C=C(C)C)C2(C)C)CC1=O", "note": "(some centres undefined)", "growth AUC": 0.968},
      {"smiles": "CNC(=O)Oc1cc(C)c(N(C)C)c(C)c1", "growth AUC": 0.953},
      {"smiles": "CC(C)(COCc1cccc(Oc2ccccc2)c1)c1ccc(OC(F)(F)Br)cc1", "growth AUC": 1.05},
      {"smiles": "OC(c1ccc(Cl)cc1)(c1cncnc1)c1ccccc1Cl", "note": "(centres undefined)", "growth AUC": 1.12},
      {"smiles": "CCCSP(=O)(OCC)Oc1ccc(Br)cc1Cl", "note": "(centres undefined)", "growth AUC": 1.1},
      {"smiles": "CCOP(=S)(OCC)SCSc1ccc(Cl)cc1", "growth AUC": 1}
    ]},
    {"tested_on": "Odoribacter splanchnicus", "test": "growth AUC relative to DMSO control (median of replicates) (fraction); higher = more growth (less inhibition), active = hit call of the paper", "conditions": "20 µM; 24 h", "outline": "as §1", "values": [
      {"smiles": "CC1(C)C(C=C(Cl)Cl)C1C(=O)OC(C#N)c1ccc(F)c(Oc2ccccc2)c1", "note": "(mixture of isomers)", "growth AUC": 0.95},
      {"smiles": "c1ccc2c(c1)cc1ccc3cccc4ccc2c1c34", "growth AUC": 0.932},
      {"smiles": "CCc1cccc(C)c1N(C(=O)CCl)C(C)COC", "note": "(centres undefined)", "growth AUC": 0.972},
      {"smiles": "CO/C=C(/C(=O)OC)c1ccccc1Oc1cc(Oc2ccccc2C#N)ncn1", "growth AUC": 0.959},
      {"smiles": "O=C(NCCc1ncc(C(F)(F)F)cc1Cl)c1ccccc1C(F)(F)F", "growth AUC": 0.985},
      {"smiles": "CC(=O)CC(c1ccc(Cl)cc1)c1c(O)c2ccccc2oc1=O", "note": "(centres undefined)", "growth AUC": 0.971},
      {"smiles": "CCOP(=S)(OCC)Oc1ccc(S(C)=O)cc1", "note": "(centres undefined)", "growth AUC": 0.977},
      {"smiles": "CCOP(=O)(NC(C)C)Oc1ccc(S(C)(=O)=O)c(C)c1", "note": "(centres undefined)", "growth AUC": 1.05},
      {"smiles": "Clc1cccc(C(Cl)(Cl)Cl)n1", "growth AUC": 0.964},
      {"smiles": "COP(=O)(OC)Oc1ccc(S(C)(=O)=O)c(C)c1", "growth AUC": 1.02},
      {"smiles": "Clc1ccc(C(c2ccc(Cl)cc2)C(Cl)(Cl)Cl)cc1", "growth AUC": 0.709},
      {"smiles": "O=c1oc2ccccc2c(O)c1C(CC(O)c1ccc(-c2ccc(Br)cc2)cc1)c1ccccc1", "note": "(centres undefined)", "growth AUC": "0.167 (active)"},
      {"smiles": "C[Si](Cn1cncn1)(c1ccc(F)cc1)c1ccc(F)cc1", "growth AUC": 0.925},
      {"smiles": "CCCCN(CC)c1c([N+](=O)[O-])cc(C(F)(F)F)cc1[N+](=O)[O-]", "growth AUC": 1.05},
      {"smiles": "Cc1cc(Cl)ccc1OCC(=O)O", "growth AUC": 1.05},
      {"smiles": "O=C1c2ccccc2C(=O)N1SC(Cl)(Cl)Cl", "growth AUC": 1.02},
      {"smiles": "CCCCOCN(C(=O)CCl)c1c(CC)cccc1CC", "growth AUC": 0.909},
      {"smiles": "CN(C)C(CSC(N)=O)CSC(N)=O.Cl", "growth AUC": 0.982},
      {"smiles": "O=NN(CCO)CCO", "growth AUC": 1.13},
      {"smiles": "O=C(O)C(Cl)Cl", "growth AUC": 0.997},
      {"smiles": "C1CCC(NC2CCCCC2)CC1.O=NO", "growth AUC": 0.93},
      {"smiles": "Oc1ccc(Cl)cc1Cc1cc(Cl)ccc1O", "growth AUC": "0.0459 (active)"},
      {"smiles": "Clc1cc(Cl)c(Cl)c(Cl)c1", "growth AUC": 1.08},
      {"smiles": "CNC(=O)/C(=N/OC)c1ccccc1Oc1ccccc1", "growth AUC": 0.992},
      {"smiles": "COC(=O)c1ccccc1CS(=O)(=O)NC(=O)Nc1nc(OC)cc(OC)n1", "growth AUC": 1.02},
      {"smiles": "CNC(=O)O/N=C(\\SC)C(=O)N(C)C", "growth AUC": 0.975},
      {"smiles": "O=[N+]([O-])c1ccc(Oc2ccc(Cl)cc2Cl)cc1", "growth AUC": 0.946},
      {"smiles": "CCCCOC(=O)c1ccccc1C(=O)OCCCC", "growth AUC": 1.07},
      {"smiles": "O=C(NC(=O)c1c(F)cccc1F)Nc1ccc(Cl)cc1", "growth AUC": 0.985},
      {"smiles": "COP(=S)(OC)Oc1ccc(S(C)=O)c(C)c1", "note": "(centres undefined)", "growth AUC": 0.979},
      {"smiles": "COP(=O)(OC)Oc1ccc(SC)c(C)c1", "growth AUC": 0.994},
      {"smiles": "C=CC(N)=O", "growth AUC": 1.01},
      {"smiles": "CCOC(=O)Nc1cccc(OC(=O)Nc2ccccc2)c1", "growth AUC": 0.986},
      {"smiles": "C=CCC1=C(C)C(OC(=O)[C@@H]2[C@@H](C=C(C)C)C2(C)C)CC1=O", "note": "(some centres undefined)", "growth AUC": 1.07},
      {"smiles": "CNC(=O)Oc1cc(C)c(N(C)C)c(C)c1", "growth AUC": 1.08},
      {"smiles": "CC(C)(COCc1cccc(Oc2ccccc2)c1)c1ccc(OC(F)(F)Br)cc1", "growth AUC": 0.988},
      {"smiles": "OC(c1ccc(Cl)cc1)(c1cncnc1)c1ccccc1Cl", "note": "(centres undefined)", "growth AUC": 0.611},
      {"smiles": "CCCSP(=O)(OCC)Oc1ccc(Br)cc1Cl", "note": "(centres undefined)", "growth AUC": 1.04},
      {"smiles": "CCOP(=S)(OCC)SCSc1ccc(Cl)cc1", "growth AUC": 1.06}
    ]}
  ]
}
